# From ChEMBL document CHEMBL3988442, “University of Dundee, Small-Polar-MMV Screening Library” (2021)
# About 960 (1.5%) of roughly 66,000 compounds showed an effect of 50% or more. The entries come from a sample that favours strong results as a whole.
# System: Trypanosoma brucei
# Assay: Trypanosoma brucei 72 hour study
# Assay type: functional, organism-based
# Set-up: scale not given: in the data most compounds retested in dose-response had high values
structure (smiles),measurement,setting,value
O=C(O)C(F)(F)F.O=C(c1ccnnc1)N1CC[C@]2(C[C@H](Oc3ncccc3F)CO2)C1,Percent Effect,"30 µM, 30.03 µM",-5.807%
Cn1ccc(CNC(=O)Nc2ccc(S(=O)(=O)C(F)F)cc2)c1,Percent Effect,"30 µM, 30.03 µM",-7.299%
COc1ccc(CNC(=O)Nc2ccc(S(=O)(=O)C(F)F)cc2)cc1,Percent Effect,"30 µM, 30.03 µM",-8.777%
CN(C)c1ccc(CNC(=O)Nc2ccc(S(=O)(=O)C(F)F)cc2)cc1,Percent Effect,"30 µM, 30.03 µM",71.22%
COCCNC(=O)CN1CCN(c2nc(C)cs2)CC1,Percent Effect,10 µM,-57.99%
CC(C)C(=O)Nc1ccc(Oc2ccc3c(c2)OCO3)nc1,Percent Effect,"30 µM, 30.03 µM",-14.33%
CCC(=O)NCCCn1c(-c2cccnc2C)cc2cccnc21.Cl,Percent Effect,"30.3 µM, […]",-13.2%
CN(Cc1cccs1)C(=O)c1ccc(=O)n(C)c1,Percent Effect,"30.3 µM, […]",98.98%
COCCN(Cc1cccs1)C(=O)c1ccc(=O)n(C)c1,Percent Effect,"30.3 µM, […]",-3.424%
CCN(Cc1cccs1)C(=O)c1ccc(=O)n(C)c1,Percent Effect,"30.3 µM, […]",-2.313%
CC(=O)c1c(C)nn(CC(=O)Nc2ccc(Br)cc2)c1C,Percent Effect,"30.3 µM, […]",101.3%
COc1ccc(NC(=O)Cn2nc(C)c(C(C)=O)c2C)cc1,Percent Effect,"30.3 µM, […]",101.9%
CC(=O)c1c(C)nn(CC(=O)Nc2ccc(F)cc2)c1C,Percent Effect,"30.3 µM, […]",-35.96%
COc1ccc(NC(=O)Cn2nc(C)c(C)cc2=O)cc1OC,Percent Effect,"30.3 µM, […]",-10.01%
COc1ccc(NC(=O)Cn2nc(C)c(C)cc2=O)cc1,Percent Effect,"30 µM, 30.03 µM",-33.88%
Cc1cc(=O)n(CC(=O)Nc2ccc(Cl)cc2)nc1C,Percent Effect,"30 µM, 30.03 µM",-26.52%
Cc1ccc(Nc2nccc(C3CCN(CC(N)=O)C3)n2)nc1 (centres undefined),Percent Effect,"30.3 µM, […]",-50.23%
O=C(O)C(F)(F)F.O=C(c1ccccc1)N1CCC[C@]2(C[C@@H](OCc3ccccn3)CO2)C1,Percent Effect,"30.3 µM, […]",-136.6%
O=C(C1CC1)N1CCCC1c1nnc2n1CCCCC2 (centres undefined),Percent Effect,"30 µM, 30.03 µM",-31.5%
CN(C)C(=O)CN1CCn2cc(Cn3cccn3)nc2C1.O=C(O)C(F)(F)F.O=C(O)C(F)(F)F,Percent Effect,"30 µM, 30.03 µM",-43.32%
CCNc1cc2c(nn1)CCN(C(=O)c1cc3cccc(C)c3o1)C2,Percent Effect,10 µM,-32.26%
same,Percent Effect,"30.3 µM, […]",29.79%
CC(C)CN1Cc2nc(N3CCCC(C)C3)ncc2C1=O (centres undefined),Percent Effect,"30 µM, 30.03 µM",-5.722%
Cl.Cl.O=C(CN1CCN(CC(O)C2CC2)CC1)NCc1ccccc1Cl (centres undefined),Percent Effect,"30.3 µM, […]",-15.94%
COc1ccc(C(=O)NCCCOC(C)c2ccccc2)c(OC)c1 (centres undefined),Percent Effect,"30.3 µM, […]",17.87%
OC(CNc1ncnc2c1CCNCC2)C(F)(F)F (centres undefined),Percent Effect,"30 µM, 30.03 µM",-18.54%
OC(CNc1nc(C2CCCC2)nc2c1CCNCC2)C(F)(F)F (centres undefined),Percent Effect,"30 µM, 30.03 µM",99.48%
Cc1nc2c(c(NCC(O)C(F)(F)F)n1)CCNCC2 (centres undefined),Percent Effect,"30 µM, 30.03 µM",-77.95%
N#Cc1cccc(CN2CCC3(CC2)CC(c2ccncc2)C(=O)N3)c1.O=C(O)C(F)(F)F.O=C(O)C(F)(F)F (centres undefined),Percent Effect,"30 µM, 30.03 µM",43.46%
CCOc1ncccc1NC(=O)c1cc(C)sc1C,Percent Effect,"30 µM, 30.03 µM",-36.47%
CCOc1ncccc1NC(=O)c1ccc(C)s1,Percent Effect,"30 µM, 30.03 µM",-25.8%
CCOc1ncccc1NC(=O)c1cc(C)c(C)s1,Percent Effect,"30 µM, 30.03 µM",63.47%
Cc1ncoc1C(=O)N1CCn2c(COCC3CC3)cnc2C1C (centres undefined),Percent Effect,"30.3 µM, […]",10.54%
Cn1nc(C(=O)N2CCOCC2)cc1C(=O)Nc1c(Cl)cccc1Cl,Percent Effect,"30 µM, 30.03 µM",-27.89%
CCCn1cc(-c2cc(-c3cnc(OC)nc3)c(C#N)c(N)n2)c(C)n1,Percent Effect,"30 µM, 30.03 µM",73.84%
COc1cccc(-c2noc(-c3ccc(NCC(C)C)nc3)n2)c1OC,Percent Effect,"30 µM, 30.03 µM",3.504%
Cc1ccc(N2CCC(c3cc(Cc4ccccc4)n[nH]3)CC2)nn1,Percent Effect,"30.3 µM, […]",-45.15%
CN(C)C(=O)CN1C(=O)CCC12CCN(Cc1cccs1)CC2.O=C(O)C(F)(F)F,Percent Effect,"30.3 µM, […]",-53.05%
CCN(CC)S(=O)(=O)c1ccc(CNC(=O)N2CCC(C#N)CC2)cc1,Percent Effect,"30 µM, 30.03 µM",70.46%
Cl.O=C(CCN1CCCC1)Nc1c2c(cc3c1CCC3)CCC2,Percent Effect,"30 µM, 30.03 µM",0.04304%
Cc1cc(=O)[nH]c(-n2nc(C3CC3)cc2N)n1,Percent Effect,"30 µM, 30.03 µM",-21.61%
COc1ccc(OC)c([C@@H]2N[C@H](c3nccs3)Cc3ccsc32)c1,Percent Effect,"30.3 µM, […]",15.15%
C1CCCN(CC2CCCN(Cc3noc(C4CC4)n3)C2)CC1 (centres undefined),Percent Effect,"30.3 µM, […]",63.76%
CNC(=O)CN1CCOCC2(C1)CN(C(=O)C(C)C)CCO2.O=C(O)C(F)(F)F (centres undefined),Percent Effect,"30 µM, 30.03 µM",-6.033%
Cn1cc(N2CC3(COCCN(Cc4nccs4)C3)OCC2=O)cn1.O=C(O)C(F)(F)F (centres undefined),Percent Effect,"30 µM, 30.03 µM",27.05%
CC(C)CNC(=O)[C@H]1CCS(=O)(=O)[C@@H]2CN(Cc3ccc(F)cc3)C[C@H]12.O=C(O)C(F)(F)F,Percent Effect,"30.3 µM, […]",-43.77%
Cc1c(-c2cc(C(F)(F)F)nc(N3CCC(N)CC3)n2)cnn1C,Percent Effect,"30.3 µM, […]",47.45%
O=C(C1CCC1)N1C[C@@H]2CC[C@H](C1)N(S(=O)(=O)c1cccnc1)C2,Percent Effect,"30 µM, 30.03 µM",-15.99%
Cc1cnn(C2CN(Cc3noc(C4CC4)n3)C2)c1,Percent Effect,"30.3 µM, […]",-128.4%
